According to the supplement of paper PMC10498489:
Hit rate of the full screen: of about 2,300 compounds, about 330 (14%) showed activity.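 Rule for the calls: active = median modified Z-score above 1.96; inactive = 1.96 or below.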 These entries were drawn from the full list.

system: HepG2 Srxn1-GFP reporter cells (+30 nM CDDO-Me); test: Srxn1-GFP intensity median modified Z-score relative to plate median; higher = stronger NRF2 / oxidative stress reporter activation, active = hit call of the paper; conditions: 10 µM; exposure time: 24h
Method in brief: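 Each value is the replicate median of a per-plate modified Z-score for GFP intensity in HepG2 Srxn1-GFP BAC reporter cells. The cells (20,000 per well, 96-well plates, three replicate plates) received compound at 10 μM together with an NRF2 activator at 30 nM for 24 h, in ≤0.1% DMSO. Cytoplasmic GFP was quantified per cell from confocal images of formaldehyde-fixed, Hoechst-stained cells, leaving out images with fewer than 100 cells, and scaling used 1.4826 × median absolute deviation.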

Structure (SMILES) | Srxn1-GFP intensity median modified Z-score
Cc1cc(=O)n(-c2ccccc2)[nH]1 [euspeclibcmpd1143] | -0.434 (inactive)
CN1CCC[C@H]1c1cccnc1 [euspeclibcmpd957] | 8.21 (active)
COC1=CC(=O)C(C(=O)c2ccccc2)=CC1=O [euspeclibcmpd1986] | -0.559 (inactive)
CCc1[nH]c(=N)[nH]c(=N)c1-c1ccc(Cl)cc1 [euspeclibcmpd259] | 1.02 (inactive)
CCCC(NC(C)C(=O)N1C(C(=O)O)C[C@@H]2CCCC[C@@H]21)C(=O)OCC (stereo not given in full) [euspeclibcmpd721] | -0.404 (inactive)
O=c1ccc2ccc(O)cc2o1 [euspeclibcmpd1541] | -0.459 (inactive)
CC(O)CN(CCN(CC(C)O)CC(C)O)CC(C)O (stereo not given) [euspeclibcmpd990] | -0.227 (inactive)
N=c1[nH]c(N2CCCCC2)cc(N)[n+]1[O-] [euspeclibcmpd792] | -0.234 (inactive)
C=CCCCCCCCCC(=O)O [euspeclibcmpd2049] | 0.331 (inactive)
CCCCc1c(O)n(-c2ccccc2)n(-c2ccccc2)c1=O [euspeclibcmpd235] | 0.115 (inactive)
Clc1cccc(Cn2cc(-c3cnn(Cc4cccc(Cl)c4)c3)cn2)c1 | 1.3 (inactive)
C=C[C@@]1(C)CC(=O)[C@@]2(O)[C@](C)(O1)[C@@H](OC(C)=O)[C@@H](O)C1C(C)(C)CC[C@H](O)[C@@]12C (stereo not given in full) [euspeclibcmpd604] | -1.15 (inactive)
Cc1cc(=O)cc(O)o1 [euspeclibcmpd1585] | 0.226 (inactive)
O=C(O)c1cccnc1 [euspeclibcmpd2043] | -0.519 (inactive)
O=C(O)CN(CCN(CC(=O)O)CC(=O)O)CCN(CC(=O)O)CC(=O)O [euspeclibcmpd916] | -0.735 (inactive)
Cc1nc2n(c(=O)c1CCN1CCC(c3noc4cc(F)ccc34)CC1)CCCC2 [euspeclibcmpd909] | 0.484 (inactive)
C[C@]12CCC3c4ccc(O)cc4CCC3C1C[C@@H](O)[C@@H]2O (stereo not given in full) [euspeclibcmpd2155] | -0.253 (inactive)
CC(C)c1ccc2c(c1)CCC1C(C)(C(N)=O)CCCC21C (stereo not given) [euspeclibcmpd1367] | 15.1 (active)
COC(=O)C1=C(C)N=C(C)C(C(=O)OCC(C)C)C1c1ccccc1[N+](=O)[O-] (stereo not given) [euspeclibcmpd766] | 10.8 (active)
c1ccc(-c2ccc(C(c3ccccc3)n3ccnc3)cc2)cc1 (stereo not given) [euspeclibcmpd741] | 3.36 (active)
CCOC(=O)c1c(C)cc(O)c(C=O)c1O [euspeclibcmpd1571] | -0.398 (inactive)
O[C@@H]1[C@H](O)CO[C@H]1O [euspeclibcmpd1668] | -0.319 (inactive)
CC(=O)OC1CCC2(C)C(=CC=C3C2CCC2(C)C3CCC2C(C)/C=C/C(C)C(C)C)C1(C)C (stereo not drawn) [euspeclibcmpd1343] | 1.93 (inactive)

Structure (SMILES) | Srxn1-GFP intensity median modified Z-score
CC(=O)OCC(=O)[C@@]1(O)CCC2C3CC=C4CC(=O)CC[C@]4(C)C3C(=O)C[C@@]21C (stereo not given in full) [euspeclibcmpd74] | -0.793 (inactive)
CC(C)n1c(C=CC(O)CC(O)CC(=O)O)c(-c2ccc(F)cc2)c2ccccc21 (stereo not given) [euspeclibcmpd1968] | 3.35 (active)
COc1cc2[nH]c(N(C)CCCNC(=O)C3CCCO3)nc(=N)c2cc1OC (stereo not drawn) [euspeclibcmpd2275] | -0.081 (inactive)
CC1(C)SC2C(NC(=O)[C@@H](NC(=O)N3CCNC3=O)c3ccccc3)C(=O)N2C1C(=O)O (stereo partly drawn) [euspeclibcmpd2116] | -0.415 (inactive)
CC(=O)OCC[N+](C)(C)C [euspeclibcmpd13] | -0.276 (inactive)
C[N+](C)(C)C[C@H](O)CC(=O)O [euspeclibcmpd2087] | -0.18 (inactive)
Cc1ccc(O)cc1 [euspeclibcmpd76] | -0.159 (inactive)
Cc1cccc(Nc2ccccc2C(=O)OCC#N)c1C | 0.491 (inactive)
CCCCOc1ccc(CC(O)=NO)cc1 [euspeclibcmpd1071] | 1.55 (inactive)
O=C1C(CCC(O)c2ccc(F)cc2)[C@@H](c2ccc(O)cc2)N1c1ccc(F)cc1 (stereo not given in full) [euspeclibcmpd714] | 1.03 (inactive)
Oc1cccc2cc3cccc(O)c3c(O)c12 [euspeclibcmpd25] | -0.419 (inactive)
COc1cccc(-c2cc(=O)c3cc(OC)ccc3o2)c1 [euspeclibcmpd1659] | -0.339 (inactive)
CCCCCCCCCCCCCCCC(=O)OCC(O)CO (stereo not given) [euspeclibcmpd1622] | -0.224 (inactive)
CN(N=O)C(=O)N[C@@H]1[C@@H](O)[C@H](O)[C@@H](CO)O[C@@H]1O [euspeclibcmpd271] | 0.0066 (inactive)
CC(=O)OC=C1CSC2C(N)C(=O)N2C1C(=O)O (stereo not given) [euspeclibcmpd1380] | -0.0231 (inactive)
CCC(C)C1NC(=O)C(CCN)NC(=O)C(NC(=O)C(CCN)NC(=O)C(NC(=O)C(CCN)NC(=O)CCCCC(C)C)C(C)O)CCNC(=O)C(C(C)O)NC(=O)C(CCN)NC(=O)C(CCN)NC(=O)C(C(C)CC)NC1=O (stereo not given) [euspeclibcmpd887] | 0.477 (inactive)
CNC(CC(=O)O)C(=O)O (stereo not given) [euspeclibcmpd1746] | -0.42 (inactive)
O=C(Oc1cccc2cccnc12)c1ccccc1 [euspeclibcmpd773] | 12.8 (active)
N#CC(c1ccc(Cl)cc1)c1c(Cl)cc(-n2ncc(=O)[nH]c2=O)cc1Cl (stereo not given) [euspeclibcmpd478] | 15 (active)
CCOc1cc(/C=C/C(=O)O)ccc1OC | 0.394 (inactive)
O=C(O)c1ccc(S(=O)(=O)N(Cl)Cl)cc1 [euspeclibcmpd144] | -0.332 (inactive)
CC/C(=C(\c1ccccc1)c1ccc(OCCN(C)C)cc1)c1ccccc1 [euspeclibcmpd285] | 43.4 (active)
